The results in this text go back to PubChem BioAssay AID687014 (The Scripps Research Institute Molecular Screening Center, 2013).

Hit rate of the full screen: of about 370,000 compounds, about 6,800 (1.8%) were called active. The entries come from a sample that favours actives as a whole. A number with no mark means an inactive call.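 Rule for the calls: active = activation above a cutoff set at the mean of all screened compounds plus 3 SD (cut at about 10% in these data); inactive = the rest.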

The subject of this experiment is Nuclear hormone receptor DAF-12 (Heterodera glycines), GAL4 fusion. Put plainly: hgDAF-12 GAL4 fusion reporter activation – cell-based, luminescence, HEK293, UAS-luciferase, primary screen (AID 687014).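 Note: 0% = DMSO wells and 100% = sodium butyrate wells.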 Conditions: HEK293 GAL4-hgDAF12 UAS-luciferase reporter, agonist luminescence; at 6.8 µM; active compounds read high; normalized to butyrate control. Background: A reporter such as luciferase makes a cellular process visible.
On to `COc1ccc(C(NC(=O)C2CCN(CCCc3ccccc3)CC2)c2cccs2)cc1` (stereo not drawn), for which the activation is -0.24%.

`COC(=O)c1ccc(-c2noc(CN(Cc3ccccn3)CC3CCCO3)n2)cc1` (stereo not drawn): the activation was 1.07%.

On to `COc1ccc(N2CCN(CCNS(=O)(=O)c3ccc(C(C)(C)C)cc3)CC2)cc1`, for which the activation is 0.34%.

As to `O=C(Nc1ccc(Cl)c(Cl)c1)c1ccccc1NC(=O)C1CC=CCC1C(=O)O` (stereo not drawn), the activation was 15.7% (active).

With `CCC(=O)Nc1ccc2c(c1)C(=O)N(C)[C@H]1CC[C@H](CC(=O)NCCOC)O[C@@H]1CO2`, the activation is -3.11%.

Turning to `Cc1cccnc1CC(C)NC(=O)c1cc(COc2cncc(Cl)c2)on1` (stereo not drawn), the activation was 1.14%.

Regarding `O=C(O)c1c(NC(=O)N2CCCC2)sc2c1CCCC2`, the activation was 0.58%.

In the case of `COc1ccc(CCC(C)N2CCc3ccccc3C2)cc1` (stereo not drawn), the activation is 1.85%.

`C/C(=N\NC(=O)C(N)=O)c1ccc2c(c1)OCCO2`: the activation is 4.44%.

In the case of `CCCCn1c(N)c(N(CC(C)C)C(=O)CSc2ccc([N+](=O)[O-])cc2)c(=O)[nH]c1=O`, the activation was 2.08%.

For the compound `N#CC1=C(N)N(c2ccc(F)cc2)C(=O)C1`, the activation is -1.83%.

With `CNC(=O)c1sc(Nc2ccc(OCc3ccccc3)cc2)nc1C`, the activation is -1.9%.

`O=C(NCc1cccs1)C1CCCN(S(=O)(=O)c2ccc([N+](=O)[O-])cc2)C1` (stereo not drawn): the activation was -1.45%.

As to `Cc1ccc(CCNC(=O)c2ccc3nc4ccccc4c(=O)n3c2)cc1`, the activation was 3.9%.

On to `C=CCNc1cnn(-c2ccc(C)cc2)c(=O)c1Cl`, for which the activation is 12.7% (active).

As to `Cc1ccc(-c2nc3ccccc3[nH]2)cc1N`, the activation was 12.8% (active).

`COc1ccc(NC(=O)N2CCC(Cc3ccccc3)CC2)cc1`: the activation was 1.2%.

Turning to `O=C(NCCCN1CCN(c2ccccc2F)CC1)C1CCC(=O)N1C1CCCCC1` (stereo not drawn), the activation was 0.6%.

On to `CCN1C(=O)[C@@H]2[C@@H](c3ccc(-c4cccc(Cl)c4)cc3)N3CCC[C@@]3(C(=O)OC)[C@@H]2C1=O`, for which the activation is -0.28%.

For the compound `NC(=O)c1c(NC(=O)CSc2nnc(-c3ccco3)n2N)sc2c1CCCC2`, the activation was 0.59%.

On to `Cc1ccc(NC(=O)c2sccc2C)cc1[N+](=O)[O-]`, for which the activation is 14.2% (active).

On to `Cc1ccccc1C(=O)NC(=S)NC1CC1`, for which the activation is 0.72%.

Consider `CS(=O)(=O)N(CC(=O)NC1CCCC1)Cc1ccc(F)cc1`, for which the activation is -0.56%.

Regarding `O=C(NCc1ccccc1)[C@H]1CCCN1C(=O)[C@H]1CCCN1C(=O)N1CCOCC1`, the activation was -0.79%.

`CC(C)C[C@H](NC(=O)CC1CCCC1)C(=O)N1CCC[C@H]1C(=O)NCc1ccccc1`: the activation was -4.65%.

In the case of `COc1ccc(C2COC(=O)C2=N)c(NC(=O)c2ccccc2)c1` (stereo not drawn), the activation is 4.88%.

On to `O=C1c2ccccc2C(c2nc3ccccc3[nH]2)N1c1ccccc1` (stereo not drawn), for which the activation is 5.38%.

For the compound `CC(C)C(=O)Nc1cccc(C(=O)Nc2ccc3c(c2)OCO3)c1`, the activation was 14.9% (active).

Take `O=C(NCCc1ccc(F)cc1)c1n[nH]c2ccccc12`: the activation was 4.51%.

`Cc1ccc2nc(-c3ccccc3)c(CC3CCCCC3)n2c1`: the activation is 15.8% (active).

With `CCOC(=O)C1CCN(C(=O)C(C)(C)NC(=O)Nc2ccccc2Cl)CC1`, the activation is 0.66%.

As for `CC(C)CNC(=O)OCc1cn(Cc2ccc(F)cc2)nn1`, the activation was 0.8%.

Regarding `C[C@H]1[C@H](c2ccccc2)Oc2cc(Br)ccc2S(=O)(=O)N1Cc1cccc(F)c1`, the activation is -2.03%.

On to `COc1cccc(CNC(=O)CNS(=O)(=O)c2ccc3nc(C)sc3c2)c1OC`, for which the activation is -1.09%.

For `COc1ccc(OCc2cc(C(=O)N3CCCC3)no2)c2ccccc12`, the activation is 7.54%.

Consider `CC(C)CC1NC(=O)c2cc(Cl)ccc2-n2c1nc1ccccc1c2=O` (stereo not drawn), for which the activation is -4.04%.

As for `CCCCCCc1cc2cc(-c3nnc(-c4cccc(OC)c4)o3)c(=O)oc2cc1O`, the activation was 4.05%.

On to `CC1CCN(C(=O)CCNC(=O)c2ccccc2)CC1`, for which the activation is 2.11%.

In the case of `CC(=O)c1sc(N/N=C/c2ccc(C(C)C)cc2)nc1C`, the activation was 14.4% (active).

For `COC(=O)C1=C(C(=O)OC)C2C=C(C(C)C)C1C(=O)C2(C)O` (stereo not drawn), the activation was 2.89%.

With `O=C(NCCc1ccc(F)cc1)c1ccc2nccnc2c1`, the activation was 15.2% (active).

Consider `CC(NCc1ccco1)C(=O)N1CCCCC1` (stereo not drawn), for which the activation was 1.35%.

On to `O=C(NNC(=O)c1csc(-c2cccnc2)n1)Nc1ccc(Cl)cc1`, for which the activation was -2.54%.

As for `O=C(Nc1cccc(O)c1)c1ccc(C(=O)c2ccccc2)o1`, the activation was 15.9% (active).

As to `CN(Cc1nc2ccc(F)cc2[nH]1)Cc1nc(CC2CC2)no1`, the activation is -0.98%.

In the case of `COC(=O)c1ccc(/C=C/c2c(-c3ccc(OC)cc3)sc3ccccc23)cc1`, the activation is 0.64%.

As to `O=C(OCCN1CCOCC1)C1(c2ccccc2)CCCCC1`, the activation was -2.44%.

In the case of `CN(C)C(=O)c1ccc(NC(=O)COC(=O)c2cc3c(s2)CCCCC3)cc1`, the activation was 2.42%.

For `Cc1cc(OCc2cc(C(=O)NCc3cc(C(C)C)no3)no2)cc(C)c1Cl`, the activation is 15.1% (active).

`Cc1nc2nc[nH]n2c(=O)c1C/C=C/c1ccccc1`: the activation was -0.77%.

For `O=C(Nc1ccc2oc(-c3ccccc3F)nc2c1)c1ccco1`, the activation was 14.8% (active).

As to `CCCCOCCCNC(=O)C[C@H]1C[C@@]2(C(=O)OC)C(=C[C@H](C(C)(C)C)O[C@@H]2C)N(CCc2ccc(OC)c(OC)c2)C1=O`, the activation was -0.02%.

Regarding `O=C(CSc1cccc[n+]1[O-])c1ccc(-c2ccccc2)cc1`, the activation is 10.8% (active).

Turning to `CSc1nc2nc3c(c(=O)n2[nH]1)CCC3`, the activation is -0.35%.

For `O=C(CN1CCC(NC(=O)NCc2ccccc2)CC1)Nc1ccc2c(c1)OCCO2`, the activation is 1.23%.

`COC(=O)[C@H](C(C)C)N(CCc1cn(Cc2ccccc2)nn1)S(=O)(=O)c1ccc(F)cc1Br`: the activation was -2.66%.

Take `Cc1ccc(NC(=O)c2csc3c2CCCC3)cc1`: the activation is 23% (active).

Regarding `O=C(O)C1CC=CCC1C(=O)NCCc1ccccc1` (stereo not drawn), the activation was -1.34%.

Turning to `COC(=O)CSc1nnc(-c2cccnc2)o1`, the activation was 1.06%.

Turning to `C[C@H]1[C@H](NC(=O)c2cccc(N(C)C)c2)CC[C@@]23CCCN2C(=O)CCC[C@@H]13`, the activation is 4.78%.

As for `COc1ccc(-n2c(SCC(=O)NC3CCCC3)nnc2-c2ccncc2)cc1`, the activation was -0.49%.

Take `COc1ccc(Cn2ccc3ccc(-c4ccc5ccn(Cc6ccccc6C)c5c4)cc32)cc1`: the activation is 8.22%.

On to `Cc1ccc2nc(/C(C#N)=C\c3ccc(OC(=O)c4cccs4)cc3)[nH]c2c1`, for which the activation is 10.6% (active).

Consider `Cn1c(=NC(=O)c2cnccn2)sc2ccccc21`, for which the activation was 9.34%.

Take `O=S1(=O)c2c(NCc3ccco3)cccc2Oc2ccccc2CN1Cc1cn(Cc2cccc(C(F)(F)F)c2)nn1`: the activation is -3.4%.

As to `COC(=O)C1=C(C)N(Cc2cccc(C(F)(F)F)c2)C(=NCc2ccccc2)NC1c1ccccc1C(F)(F)F` (stereo not drawn), the activation is -1.64%.

With `Cc1nc2cc(NCc3cccs3)ccc2n1C`, the activation is 8.48%.

On to `O=C(NC(=S)NC1CCCCC1)c1ccc(Cl)cc1`, for which the activation is 14.2% (active).

As for `CC(=O)Oc1ccc(C)cc1N1C(=O)c2ccc(C(=O)O)cc2C1=O`, the activation was -2.04%.

With `COc1cc(N/C=C2\CC(=O)NC(C)=C2C#N)cc(OC)c1OC`, the activation was -2.99%.

Consider `Cc1nc(N2CCOCC2)sc1C(=O)NN`, for which the activation is -4.56%.

Regarding `Cc1ccc(OCCOc2cccc(/C=N/NC(N)=O)c2)cc1`, the activation was 5.18%.

As for `COc1ccc2cc(CCl)c(Cl)nc2c1`, the activation is 5.31%.

In the case of `O=C(NS(=O)(=O)c1cccs1)[C@H]1O[C@@H](n2ccc(=O)[nH]c2=O)[C@H](O)[C@@H]1O`, the activation is 1.66%.

On to `NC1=NN(c2cccc(C(=O)O)c2)C(=O)C1`, for which the activation is 0.87%.

Consider `C=CCOc1c2ccc(C(=O)N(CC)c3ccc(OC)cc3)cc2nn1C`, for which the activation was -1.06%.

Take `CCCCN1CCN(C(=O)c2ccc3c(c2)NC(=O)C(C)(C)O3)CC1`: the activation was 1.81%.

On to `CC(C)n1c(O)c(N=Nc2ccccn2)c2ccccc21`, for which the activation was 1.77%.

In the case of `COc1ccc(S(=O)(=O)N(C)C)cc1NC(=O)CSc1ncccn1`, the activation was 1.65%.

Regarding `CNS(=O)(=O)c1ccc(NC(=O)Nc2ccc3c(c2)OCO3)cc1`, the activation is 18.5% (active).

On to `Cc1ccc(NC(=O)c2cc(C)nn2-c2ccccc2)c(C)c1`, for which the activation is -1.76%.

`CC(=O)Nc1cccc(C(=O)OCC(=O)c2ccc3c(c2)OCO3)c1`: the activation was 17.4% (active).

On to `COc1ccccc1C(=O)NC1CCCCN(C(C)C)C1=O` (stereo not drawn), for which the activation is 2.92%.

For `C[C@]12CCC(=O)C=C1C=CC1C2CC[C@@]2(C)C1CC[C@@]21CCC(=O)O1` (stereo partly drawn), the activation was -2.47%.

Consider `COc1ccc(C(=O)COC(=O)c2nn(C)c(=O)c3ccccc23)c(OC)c1`, for which the activation was -0.75%.

Regarding `CC(C)=CCc1c(O)c(CC=C(C)C)c2occ(-c3ccc(O)cc3)c(=O)c2c1O`, the activation is 1.09%.

`COc1ccc(C(=O)N2CCCN(C)CC2)c(OC)c1`: the activation was -2.22%.

As for `S=c1[nH]nc(/C=C/c2ccccc2)o1`, the activation was 4.59%.

As for `O=S1(=O)c2c(cccc2N2CCCCC2)O[C@H](COCc2ccccc2)CN1C1CC1`, the activation was -1.38%.

For `COC(=O)[C@]12C[C@H](CC(=O)N3CCOCC3)C(=O)N(Cc3ccc(Cl)cc3Cl)C1=C[C@H](COCc1ccccc1)O[C@@H]2C`, the activation was -2.38%.

Take `O=C(Nc1ccccn1)C1CCN(S(=O)(=O)c2ccc3c(c2)OCCO3)CC1`: the activation was 5.62%.

On to `CN(C)c1ccc(-c2nnc(-c3cccnc3)o2)cc1`, for which the activation was 10.8% (active).

For the compound `Cn1c(-c2ccco2)nc2cc3ccccc3cc21`, the activation was 19.3% (active).
